# Measured values published in ChEMBL document CHEMBL4513216, “Probing the Open Global Health Chemical Diversity Library for Multistage-Active Starting Points for Next-Generation Antimalarials” (ACS Infect Dis, 2020).
# The campaign covered roughly 69,000 compounds. About 8,600 (12%) showed an effect of 50% or more. The sample holds strong results, similar compounds and a random draw of the others, so the mix is not that of the screen.
# System: Plasmodium berghei
# Assay: Screen against P. berghei liver stage (PbLuc), transformed with Luciferase, at 10uM
# Assay type: functional, HepG2
# Details: tested at 10 uM
row,Compound,INHIBITION [%]
1,O=C(N1CCCC1)N1CCO[C@H]2[C@@H](OCc3cccnc3)CC[C@@H]21,-26.5
2,CCN(CC)c1ncnc2c1CCN(C(=O)Cc1ccccn1)CC2,-49.6
3,Fc1cccc(-c2c[nH]c(C3CCCN3)n2)c1 (stereo not given),-4.62
4,COc1ccc(CN2C[C@@H]3OCCN(C)[C@@H]3C2)cc1,22.9
5,Cn1c(NCC(O)c2ccc(Cl)cc2)c(C#N)c(=O)n(C)c1=O (stereo not given),19.4
6,O=C(CCc1ccsc1)Nc1ccnn1C1CCS(=O)(=O)C1 (stereo not given),54.3
7,O=C(CCC1CCCO1)NCc1ccccc1Cn1cncn1 (stereo not given),34.7
8,CN(Cc1ccncc1)C(=O)CCNS(=O)(=O)c1cccnc1,20.9
9,O=C(NCCN1CCCCC1)C(c1ccccc1)N1CCCC1 (stereo not given),-22.1
10,CS(=O)(=O)NCCCNC(=O)c1cccc(-n2cccc2)c1,13.4
11,Cc1ccc(CN2CCC3(CC2)CC(N2CCN(C)CC2)CO3)s1 (stereo not given),47.4
12,CCn1cc(S(=O)(=O)N2CCC(C)CC2)c(C)n1,4.35
13,Cc1cc(C(=O)N(C)Cc2cccs2)nc(N2CCCCC2)n1,52.4
14,Cc1nn2c(NC(=O)CSc3nccn3C)csc2nc1=O,50.8
15,CCCn1ncc(C2CC(=O)NCc3nc4cc(C)ccn4c32)c1C (stereo not given),71.5
16,O=c1n(CCNCc2ccc(-c3ccccc3)cc2)nc2ccccn12,35.7
17,O=C(c1ccco1)N1CCO[C@@H]2CN(c3ccccc3)CC[C@@H]2C1,84.7
18,NS(=O)(=O)CCN1CCN(c2cc(F)ccc2F)CC1,-6.51
19,COCCN(Cc1ccccc1Cl)c1nc(CCN)nc2ccccc12,47.3
20,COCC(=O)N1CC[C@@H](O)[C@@H]1Cc1ccccc1,37.5
21,CC(=O)N1CC2(CCN(c3nccc4ccccc34)CC2)CC1C(=O)O (stereo not given),29.2
22,Cc1ncc(CN2CCCC2c2ccc(C(=O)NCc3ccoc3)s2)s1 (stereo not given),37.4
23,NC(=O)C1CCN(C(=O)CCCc2nnc(-c3ccccc3)o2)C1 (stereo not given),14.4
24,CCn1nc(C)c2nc(C(C)C)nc(N(C)Cc3ccco3)c21,11.8
25,Cc1cc(C)n(C2CCCN(C(=O)c3cccc(F)c3F)C2)n1 (stereo not given),33
26,CC(C)N(C)Cc1cn2c(n1)CN(C(=O)Cc1ccccc1)CC2,72.3
27,Cc1n[nH]c(C)c1CCN(C)C(=O)C(c1cccnc1)N1CCOCC1 (stereo not given),-12.5

row,Compound,INHIBITION [%]
1,CC(c1cccc(Cl)c1)N(C)CCS(=O)(=O)CCC(N)=O (stereo not given),37.8
2,Cc1ccc(C(=O)NC2CC2)c(-n2cnnn2)c1C,28.6
3,COCC(O)CN(C)C(=O)NCc1ccc(S(C)(=O)=O)cc1 (stereo not given),29.4
4,COc1ccc(S(=O)(=O)NC(=O)COC2CCCCC2)cc1,14.1
5,COC(=O)[C@H]1C[C@@H](O)CCN1S(=O)(=O)c1ccc(F)cc1F,34.2
6,O=C(c1cccc(C2CCNC2)c1)N1CCC(c2ncc[nH]2)CC1 (stereo not given),-6.61
7,CCOc1ccnc(N2CCN(C(=O)c3ccncc3)CC2)n1,34.7
8,O=C(CN1CCN(c2ccc3nncn3n2)CC1)NC1CCCC1,-0.219
9,COC(=O)c1ccc(C(=O)N2CCCC(Nc3ccc(F)cc3)C2)cc1 (stereo not given),-6.88
10,COc1cc(S(=O)(=O)N2C[C@@H](C)[C@@](C)(O)C2)c(C)cc1C,54.5
11,O=C1COc2cc(S(=O)(=O)NCCC3=CCCCC3)c(Cl)cc2N1,48.4
12,Cc1cc(S(C)(=O)=O)c(C)c(S(=O)(=O)N2CCCCCC2)c1,36.4
13,Fc1cnc(N2CC[C@@H]3O[C@@H](COCc4cccnc4)CC[C@@H]32)nc1,31.4
14,Cn1nccc1-c1cc(C2CCN(S(C)(=O)=O)CC2)ccn1,42.4
15,CCc1nc(CN2CCCN(C(=O)c3ccco3)CC2)cs1,53.9
16,COCCCn1ccc(NC(=O)NCc2cccc(N(C)C)c2)n1,21.5
17,CC(C)(C)n1cc(CNc2ccc(CNS(C)(=O)=O)cc2)cn1,74.4
18,c1nc2c(c(N3CCCC(Cn4cncn4)C3)n1)CCC2 (stereo not given),29.2
19,O=C(c1ccccc1N1CCOCC1)N1CCCC(n2ccnc2)C1 (stereo not given),22.1
20,COc1ncccc1CN1C[C@@H]2COC[C@]2(COc2cccnc2)C1,-2.17
21,CN(C)C1COC2(CCN(Cc3ccncc3)CC2)C1 (stereo not given),29.9
22,COCc1cc(N2CCN(C3CCCCC3)CC2)n2nccc2n1,-9.29
23,Cc1ccc(-c2nc(CN3CCCC(Cn4cncn4)C3)cs2)o1 (stereo not given),-7.35
24,CCC(=O)N1CCN(c2ncnc3c(C)nn(C)c23)CC1,50.7
25,CC(=O)c1ccc(S(=O)(=O)N2CCCC2CN2CCCC2)cc1 (stereo not given),51.1
26,c1ncn(Cc2cnc3n2CCN(Cc2ccsc2)CC3)n1,37
27,CC(C)(C)S(=O)(=O)CCNC(=O)c1ccc2cc[nH]c2c1,-19.7

row,Compound,INHIBITION [%]
1,Cc1ccc(C(=O)Nc2c(C(=O)N(C)C)nn(C)c2C)cc1C,35
2,O=C(NCc1cn2c(n1)SCC2)c1cn(CCN2CCCCC2)nn1,21
3,Cc1cccc(CN(C(=O)NCc2ccccn2)C2CC2)c1,19.4
4,Cc1ccc(-c2nc(CNC(C)Cn3cccn3)cs2)o1 (stereo not given),-27.9
5,O=C(c1cc(=O)c(OCc2ccccc2F)co1)N1CCSCC1,21.5
6,CCC(O)CN1CCN(C(=O)c2ccn(-c3ccccc3)n2)CC1 (stereo not given),2.3
7,CC(C)C(C(=O)N1CCC(Nc2cccnn2)CC1)n1cncn1 (stereo not given),57.2
8,COc1ncccc1C(=O)N1CC(c2nc(-c3ccccn3)no2)C1,33.5
9,CN(C)c1ccc(C(=O)N2CCC(c3cc4ncccc4[nH]3)CC2)cc1,57.7
10,Cc1ccnc(NCCNC(=O)CCNC(=O)c2ccccc2F)c1,57
11,O=C(CCCN1C(=O)CCC1=O)NCC1(c2ccccc2)CCC1,-9.37
12,Cc1cccc(CN2Cc3[nH]nc(COCCO)c3C2)n1,29
13,N#Cc1cnc(NCc2cccc(C(=O)N3CCCC3)c2)c(Cl)c1,57.5
14,O=C(c1cncnc1)N1Cc2ccccc2OC2(CCOCC2)C1,-33.4
15,O=C(Nc1cn[nH]c1)c1ccncc1,35.95
16,Cc1noc(C)c1CNC(=O)N1CCC(CO)CC1,11.8
17,CCCOCCn1ncc(N2CCCC2)cc1=O,-49.2
18,CC(C(=O)N1CCCN(Cc2cnn(C)c2)CC1)n1ccnc1 (stereo not given),48.1
19,CNCc1ccc([C@@H]2CN(C)C[C@H]2C(N)=O)cc1,49.5
20,CC[C@@H](CO)NC(=O)c1coc(COc2ccc3sc(C)nc3c2)n1,41.5
21,CCc1ncc2c(n1)CN(Cc1cc(C)on1)CC2,35.4
22,Cc1nc2[nH]cnc(NCCN3CCOCC3)c-2n1,36.8
23,Cn1cc(CN2CCC[C@]3(C[C@@H](Oc4ccccn4)CO3)C2)cn1,15.6
24,Cc1ccc(C(=O)Nc2ccc(N(C)C)nc2)n1C,-130
25,COCCOc1ccccc1CNCc1c(C)nn(C)c1N(C)C,-2.44
26,OCC1CCCN(Cc2c(C3CCCC3)[nH]c3ncccc23)C1 (stereo not given),69.3
27,CC(C)n1ncc2c1NC(=O)CC21C(=O)Nc2cc(Cl)cc(Cl)c21 (stereo not given),89.6

row,Compound,INHIBITION [%]
1,CCS(=O)(=O)CCN(C)Cc1cc(C)ccc1OC,21.1
2,CC(C)N(C)C(=O)C1=NOC2(CCN(C(=O)c3cccn3C)C2)C1 (stereo not given),13.3
3,CC(Cn1cc(Cl)cn1)C(=O)Nc1ccc(CN2CCCCCC2)cc1 (stereo not given),10.9
4,CN(C)C(=O)NCc1cc(=O)n2c(n1)CN(Cc1ccoc1)CCC2,5.41
5,CCc1c(C(=O)O)nnn1-c1ccc(C)cc1C,39.2
6,O=C(NCCn1ccnc1)NCC(c1ccco1)N1CCCC1 (stereo not given),-14
7,CCCc1noc(CN2CCCCC2Cn2cncn2)n1 (stereo not given),27.2
8,COCc1ncn2c1CN(S(=O)(=O)Cc1ccc(C)cc1)CC2,-0.55
9,CSCc1ccc(CNCCN2CCOCC2)o1,15.6
10,COc1cc2nc(NCc3scnc3C)nc(N)c2cc1OC,45
11,CCC1c2ccccc2CCN1CCCS(C)(=O)=O (stereo not given),50.6
12,c1cncc(-c2noc(CN3CCn4c(nnc4C4CC4)C3)n2)c1,15.66
13,c1cnn(CC2CN(c3ncnc4sccc34)CCO2)c1 (stereo not given),45
14,CCN1CC2(CC1=O)CN(Cc1ccncc1)CCN(C(=O)C(C)C)C2 (stereo not given),38.5
15,c1cncc(CN2CC(Cc3nccc4cc[nH]c34)C2)c1,19.3
16,Cc1nn(-c2ccccc2Cl)c(C)c1CCC(=O)O,15.4
17,O=C1OC2(CCNCC2)CN1CC(=O)N1CCCC1c1ccco1 (stereo not given),16.8
18,O=C1[C@H]2CN(Cc3nccs3)C[C@H]2CN1c1ccsc1,32.4
19,O=C(C(c1ccccc1)S(=O)(=O)c1ccccn1)N1CCCC1 (stereo not given),14.2
20,CN(C)c1cc(CNC(=O)c2cn(-c3ccc(F)cc3)nn2)ccn1,70.6
21,COC(=O)c1cc(CN2CCN(c3nc(C)cnc3C)CC2)ccc1O,51.2
22,COc1nn(C)c2c1CCCN(C(=O)c1ccc3c(c1)OCO3)C2,20.9
23,Cc1nc(CN2C[C@@H]3CN(C(=O)c4cnccn4)C[C@@H]3C2)cs1,-13.2
24,O=C([C@@H]1C[C@@H]2CCN(C3CCOCC3)C[C@@H]2O1)N1CCOCC1,-9.26
